# From the supplement of paper PMC6555819
# Experiments:
# Experiment in all cases: PBM binding z-score (relative to random genomic background probes); higher = stronger binding; sequences stand for … in GC…GCGATTGACAGCGTAGAATGAAGG
# [1] = tested on: PPARg:RXRa DBDmut IVT, anti-RXR (DBD mutation: RXRa K156A/R161A, NR concentration 270 nM, RXRa partner concentration 90 nM)
# Outline: (§1)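 Ligand-free nuclear receptor dimers were applied to custom Agilent 4×180K protein-binding microarrays whose double-stranded probes carried direct-repeat seeds, single-nucleotide variants, half-site ablations and random human genomic background sequences in 34-nt variable regions. Incubation lasted 1 h. Binding z-scores were computed against the random background probes from regression-normalized fluorescence.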
# [2] = tested on: PPARg:RXRa IVT, anti-PPARg (NR concentration 270 nM, RXRa partner concentration 90 nM)
# Outline: as §1
# [3] = tested on: PPARg DBDmut:RXRa IVT, anti-PPARg (DBD mutation: PPARg1 K132A/R137A, NR concentration 270 nM, RXRa partner concentration 90 nM)
# Outline: as §1
# [4] = tested on: PPARg DBDmut IVT, anti-PPARg (DBD mutation: PPARg1 K132A/R137A, NR concentration 270 nM)
# Outline: as §1
# [5] = tested on: PPARg homodimer (NR concentration 180 nM)
# Outline: as §1
# [6] = tested on: PXR:RXRa (NR concentration 270 nM, RXRa partner concentration 90 nM)
# Outline: as §1
# [7] = tested on: PXR homodimer (NR concentration 270 nM)
# Outline: as §1
# [8] = tested on: RARa:RXR (NR concentration 270 nM, RXRa partner concentration 90 nM)
# Outline: as §1
# [9] = tested on: RARa homodimer (NR concentration 270 nM)
# Outline: as §1
# [10] = tested on: RARb:RXRa (NR concentration 270 nM, RXRa partner concentration 90 nM)
# Outline: as §1
# [11] = tested on: RARb homodimer (NR concentration 270 nM)
# Outline: as §1
# [12] = tested on: RARg:RXRa (NR concentration 270 nM, RXRa partner concentration 90 nM)
# Outline: as §1
# [13] = tested on: RARg homodimer (NR concentration 270 nM)
# Outline: as §1
# [14] = tested on: RXRa DBDmut IVT, anti-RXR (DBD mutation: RXRa K156A/R161A, NR concentration 90 nM)
# Outline: as §1
# [15] = tested on: RXRa homodimer (NR concentration 180 nM)
# Outline: as §1
# [16] = tested on: THRa:RXRa (NR concentration 90 nM, RXRa partner concentration 90 nM)
# Outline: as §1
# [17] = tested on: THRa homodimer (NR concentration 90 nM)
# Outline: as §1
# [18] = tested on: VDR homodimer (NR concentration 270 nM)
# Outline: as §1
Sequence,PBM binding z-score [1],PBM binding z-score [2],PBM binding z-score [3],PBM binding z-score [4],PBM binding z-score [5],PBM binding z-score [6],PBM binding z-score [7],PBM binding z-score [8],PBM binding z-score [9],PBM binding z-score [10],PBM binding z-score [11],PBM binding z-score [12],PBM binding z-score [13],PBM binding z-score [14],PBM binding z-score [15],PBM binding z-score [16],PBM binding z-score [17],PBM binding z-score [18]
GCTGCTAGGTCAGGTTAGTCAGCTAACGGGTACG,2.9,2.42,-0.896,-1.02,0.349,0.128,-0.498,0.677,-0.907,3.29,2.62,2.89,3.82,0.579,1.17,2.36,0.56,0.0703
AGAATGAAGTTAAGATCAGGGAAACAGAATACAT,-0.915,-0.265,0.14,0.809,-0.657,-0.19,0.0131,-0.474,0.347,-0.251,-0.296,0.141,0.297,-0.544,0.166,0.135,-0.599,-0.0314
TCTGCTAGGTCAACGATGGTCAGGTAATCTGCTA,4.42,4.19,0.0564,-0.0875,0.216,1.61,-0.526,2.34,-0.895,3.93,3.36,4.2,5.52,1.12,3.11,3.09,1.34,-0.177
TCTTGTAGATCCACAGGAGGTTAAGAAAGATCGA,1.11,0.557,0.829,0.516,-0.676,0.82,-0.22,1.22,0.176,0.506,0.545,0.509,0.319,0.48,0.994,0.962,0.0268,-0.139
CGTCCAAGGTCAGCAGGTCGGTGAAAGCGACGTG,2.81,2.89,-0.853,-0.476,2.43,2.61,-0.066,3.58,0.0156,5.19,4.14,5.49,6.04,2.37,4.37,3.57,1.92,1.3
TAGCGTAGGTCATTCAGGGGCCAGTATAGAAAGC,0.864,1.61,0.591,0.134,2.48,3.08,0.138,4.5,0.404,3.99,3.37,6.52,5.07,1.79,3.93,3.56,-0.427,1.25
ATATGTAGGTTATCGGGTCATTCTGTTTGCGCAT,7.83,7.65,3.52,2.76,2.77,3.48,1.54,3.91,1.87,2.57,2.91,3.37,2.21,1.77,3.44,3.38,2.96,3.53
CCGACTGGGGCAAGGTTCCCATAACGCACAGCCA,2.36,3.12,-0.684,-0.962,0.192,-0.613,-0.376,-0.115,-0.502,0.825,0.27,0.259,0.433,-0.627,0.314,-0.0449,-0.119,-0.153
